# Measurements reported in PubChem BioAssay (Tox21).
# Results filed as inconclusive are left out. Unmarked numbers belong to inactive results. The source made the active and inactive calls. Calls follow the shape of the dose curve; as a rule, active = well fitted curve in the direction sought with a large enough effect in the signal ratio in the repeat runs (not every such curve was filed as active); inconclusive = weak or mixed curves, or effect the other way; inactive = no such curve, though single readings can be large or run the other way; the % refers to the signal ratio.
# Biological target: Estrogen receptor (Homo sapiens) (UniProt P03372)
# Experiment: qHTS assay to identify small molecule antagonists of the estrogen receptor alpha (ER-alpha) signaling pathway (AID 743069)
# Conditions: HEK293 ER-alpha-UAS-bla, beta-lactamase ratio, antagonist mode; series mostly up to 69.4 µM; activity, negative = inhibition: at the top concentration
# From the text: National Center for Advancing Translational Sciences [NCATS]
# NIH Chemical Genomics Center [NCGC]
# U.S. Environmental Protection Agency [EPA]
# National Institutes of Environmental Health Sciences [NIEHS]
# National Toxicology Program [NTP]
# U.S. Food and Drug Administration [FDA]
# Estrogen receptor (ER), a nuclear hormone receptor, plays an important role in development, metabolic homeostasis and reproduction. Two subtypes of ER, ER-alpha and ER-beta have similar expression patterns with some uniqueness in both types. Endocrine disrupting chemicals (EDCs) and their interactions with steroid hormone receptors like ER causes disruption of normal endocrine function. To identify the compounds that inhibit ER signaling, an ER-alpha-UAS-bla GripTiteTM cell line (Invitrogen, Carlsbad, CA, USA) containing a beta-lactamase reporter gene under the control of an Upstream Activator Sequence (UAS) stably integrated into HEK293 cells was used to screen the Tox21 10K compound library.
# Tox21 Assay Protocol Summary:
# ER-alpha-bla cells were cultured in assay medium containing 2% charcoal stripped FBS overnight in the culture flasks before the assay was performed. The cells were dispensed at 5,000 cells/5 uL of assay medium per well into black wall/clear-bottom 1536-well plates using a Multidrop Combi (ThermoFisher Scientific, Waltham, MA) dispenser. After the assay plates were incubated at a 37C and 5% CO2 for 4 hr, 23 nL of compounds dissolved in DMSO, positive controls or DMSO only was transferred to the assay plate by a Pintool station (Kalypsys, San Diego, CA), followed by addition of 1 uL of 17beta-estradiol in assay medium using a Flying Reagent Dispenser (Aurora Discovery, San Diego, CA). The plates were incubated at 37C and 5% CO2 for 18 hr. Then 1 uL of LiveBLAzerTM B/G FRET substrate was added using a Flying Reagent Dispenser, the plates were incubated at room temperature for 2 hours, and fluorescence intensity was measured by an Envision plate reader (PerkinElmer, Shelton, CT).
# % is scaled to controls: 0 for no effect and ±100 for the full control effect.
# Estrogen receptor (Homo sapiens), sequence (P03372 whole entry, looked up): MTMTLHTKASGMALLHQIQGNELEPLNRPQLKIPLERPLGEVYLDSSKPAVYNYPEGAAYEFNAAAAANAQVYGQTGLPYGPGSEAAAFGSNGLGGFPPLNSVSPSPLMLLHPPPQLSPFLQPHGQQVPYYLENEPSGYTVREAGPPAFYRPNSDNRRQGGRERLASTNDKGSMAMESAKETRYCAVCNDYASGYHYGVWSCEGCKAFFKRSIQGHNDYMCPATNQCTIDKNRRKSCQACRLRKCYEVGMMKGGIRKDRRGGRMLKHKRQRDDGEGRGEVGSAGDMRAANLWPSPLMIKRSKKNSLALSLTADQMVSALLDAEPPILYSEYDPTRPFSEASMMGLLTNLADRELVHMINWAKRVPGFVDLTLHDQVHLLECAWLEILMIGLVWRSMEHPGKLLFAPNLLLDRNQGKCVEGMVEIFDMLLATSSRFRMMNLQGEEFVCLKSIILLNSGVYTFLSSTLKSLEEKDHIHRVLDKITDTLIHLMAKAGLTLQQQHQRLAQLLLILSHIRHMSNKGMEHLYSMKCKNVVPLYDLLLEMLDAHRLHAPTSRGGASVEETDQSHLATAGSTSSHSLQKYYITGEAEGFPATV
Structure (SMILES),"activity, negative = inhibition",Potency
CCOC(=O)[C@H](CCc1ccccc1)N[C@@H](C)C(=O)N1Cc2cc(OC)c(OC)cc2C[C@H]1C(=O)O,9.05%,
CCCCC(CC)COC(=O)COc1cc(Cl)c(Cl)cc1Cl (stereo not given),-2.29%,
CN1CCN(c2c(F)cc3c(=O)c(C(=O)O)cn4c3c2SCC4)CC1,13.5%,
CC[C@H]1CC[C@H](NCc2cc3c(cc2OC)[C@H]2C[C@H]2C(=O)N3C)[C@H](c2ccccc2)N1,-12%,
CCCCNC(=S)NCCCC,-8.62%,
Cc1c[nH]c(=S)[nH]c1=O,-5.5%,
CCOC(=O)C(Br)c1ccccc1 (stereo not given),-6.92%,
COc1ccccc1OCC(O)COC(N)=O (stereo not given),6.38% [at 32.6 µM],
Cc1cc(S(=O)(=O)O)c(N)cc1Cl,9.71% [at 79.1 µM],
CCc1cc(Cl)c(OC)c(C(=O)NC[C@@H]2CCCN2CC)c1O,,inactive
CCOc1ccccc1N,-5.5%,
CCCOCCC,14.9%,
Cc1ncc(CO)c(CN)c1O,-5.98%,
CC(C)(C)C1CCCCC1=O (stereo not given),43.2%,
NS(=O)(=O)c1cc(-c2nn[nH]n2)c(NCc2cccs2)cc1Cl,9.9%,
FC(F)(F)c1ccccc1,-8.71%,
O=C1C=CC(=O)O1,-2.19% [at 79.1 µM],
CCOC(=O)C1CC(=O)C(=C(O)C2CC2)C(=O)C1 (stereo not given),-22.1%,
CCCCc1ccc2nc(NC(=O)OC)[nH]c2c1,-16.2% [at 32.6 µM],
CCCCC1CCC(=O)O1 (stereo not given),15.8%,

Structure (SMILES),"activity, negative = inhibition",Potency
Cc1ccc(C)c(N)c1,7.47%,
CC(C)CC(=O)OCc1ccccc1,5.5%,
OC[C@H]1O[C@@H](O[C@H]2[C@H](O)[C@@H](O)[C@H](O)O[C@@H]2CO)[C@H](O)[C@@H](O)[C@H]1O,-9.48%,
O=c1oc2c(O)c(O)cc3c(=O)oc4c(O)c(O)cc1c4c23,-3.6%,
CC(C)C(=O)OCC(C)(C)C(O)C(C)C (stereo not given),-6.08% [at 79.1 µM],
OCCN(CCO)c1ccccc1,22.1%,
CCOC(=O)COc1ccc2c(c1)CC(NCC(O)c1cccc(Cl)c1)CC2 (stereo not given),24.3%,
O=C1CCCc2ccccc21,14.1% [at 79.1 µM],
CCCNC(C)(C)COC(=O)c1ccccc1,-23.2%,
CCCNC(C)C(=O)Nc1c(C)csc1C(=O)OC (stereo not given),-6.04% [at 32.6 µM],
CCCCCCCOC(=O)CCC,38.5%,
CC(=O)N(CC(O)CN(C(C)=O)c1c(I)c(C(=O)NCC(O)CO)c(I)c(C(=O)NCC(O)CO)c1I)c1c(I)c(C(=O)NCC(O)CO)c(I)c(C(=O)NCC(O)CO)c1I (stereo not given),12.5% [at 32.6 µM],
CCN(CCCc1ccccc1)CCCc1ccccc1,12.9% [at 32.6 µM],
Oc1ccccc1F,-2.29%,
O=C1CCCCC1C1CCCCC1 (stereo not given),33.2%,
O=C(O)C(=O)Cc1c[nH]c2ccccc12,18.7%,
C=CCc1cc(OC)c(O)c(C(=O)NCCO)c1,7.3%,
Cc1ccsc1C(=CCCN1CCC[C@@H](C(=O)O)C1)c1sccc1C,17.5%,
C=C(C)C(=O)OCCOP(=O)(O)O,8% [at 79.1 µM],
CC(C)(CO)[C@@H](O)C(=O)NCCC(=O)O,-7.59% [at 79.1 µM],
